Values joined by “and” are separate entries in the source; they are usually repeats but may differ in a detail not shown here. Equal values may be shown once. Hit rate of the full screen: of about 340,000 compounds, about 1,700 (0.5%) were called active. This is one part of a sample in which actives are shown more often than they occur. Unmarked numbers belong to inactive results. Cut-off read from the data, not from the text of the source: active = inhibition above about 40%; inactive = the rest.

Chain of Cysteine protease ATG4B (Homo sapiens) (Q9Y4P1 whole entry, looked up): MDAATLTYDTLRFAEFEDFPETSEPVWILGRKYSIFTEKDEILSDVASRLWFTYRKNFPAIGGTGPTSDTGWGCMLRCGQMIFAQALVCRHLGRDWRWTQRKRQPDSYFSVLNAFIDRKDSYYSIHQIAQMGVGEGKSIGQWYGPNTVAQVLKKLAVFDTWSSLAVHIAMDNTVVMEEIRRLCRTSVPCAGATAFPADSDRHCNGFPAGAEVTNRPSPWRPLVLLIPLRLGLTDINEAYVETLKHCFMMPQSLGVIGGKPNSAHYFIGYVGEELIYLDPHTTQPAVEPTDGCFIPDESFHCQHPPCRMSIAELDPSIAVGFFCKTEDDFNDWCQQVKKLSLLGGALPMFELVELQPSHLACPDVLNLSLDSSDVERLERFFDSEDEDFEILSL

The assay addresses Cysteine protease ATG4B (Homo sapiens) (UniProt Q9Y4P1). Kind of assay: ATG4B protease inhibitors, primary screen, biochemical, fluorescence, uHTS (AID 504462). The settings on record: ATG4B cleavage of LC3-PLA2, NBD-HPC fluorescence, 1 h; at 8.33 µM; stronger effect = higher value.
By inhibition is commonly meant the relative decrease from the control value, in per cent. For the compound `Cc1ccc(-c2csc(-c3c[nH]c4ccccc34)n2)cc1`, the inhibition was 4.81%. The result for `NC(=O)c1sc2nc3c(c(-c4ccccc4)c2c1N)CCC3` reads 42.3% (active); that for `CC(C)(CNC(=O)c1cc(=O)[nH]c2ccccc12)N1CCOCC1`, -6.8%. The result for `O=C(NCC1COc2ccccc2O1)C1(c2ccccc2)CCCC1` (stereo not given) reads 4.25%; that for `FC(F)(F)c1cccc(N/N=C/c2ccccc2)c1`, -3.29%. Consider `COc1ccc(/C=N/n2nnnc2N)cc1OC`, for which the inhibition is 4.77%. The result for `O=C(Nc1cccn(Cc2ccccc2Cl)c1=O)NC1CCCCC1` reads -3.28%; that for `COc1ccc(/C=C2/SC(=O)N(CCCCCC(=O)Nc3ccccc3C(=O)O)C2=S)cc1`, 55.6% (active); that for `CC(C)(C)c1ccc(CN2C(=O)c3ccccc3S2(=O)=O)cc1`, 5.21%. The figure for `CCN(CC)C(=O)c1sc2nc(-c3ccccc3)ccc2c1N` is -13.8%; for `NC(=O)c1ccc(Nc2ccc3c(c2)CCC3)c([N+](=O)[O-])c1` it is 29.8%.

As for `CCOc1ccc(CC(=O)NCCS(=O)(=O)N2CCN(c3ccccc3)CC2)cc1`, the inhibition was -6.99%.

Consider `Cc1ccc2[nH]c(=O)c(CC=C(Cl)Cl)c(C)c2c1`, for which the inhibition was -4.78%. The result for `C#CCOCCOCCOCCNc1nc(N2CCN(C(=O)Cn3cc(CCO)nn3)CC2)nc(N2CCN(C(=O)Cn3cc(CCCN=C(N)N)nn3)CC2)n1` reads -2.83%. The figure for `CC1(C)C/C(=N/Nc2ccc([N+](=O)[O-])cc2[N+](=O)[O-])C(C)(C)O1` is 0.43%. The result for `FC(F)(F)Oc1ccc(NC(=S)NCc2ccccc2)cc1` reads 40.2% (active); that for `CCn1c2c(c3ccc(OC)cc31)CCCC2=O`, -3.83%. For `Cc1ccc(Nc2cc(=O)n(C3CCCCC3)c(=O)[nH]2)cc1C`, the inhibition is 49.4% (active). The result for `COc1ccc(/C=C2\N=C3CCCN3C2=O)cc1` reads 0.67%. As to `CCOC(=O)c1ccc(-n2c(CCC(=O)O)ccc2-c2ccccc2)cc1`, the inhibition is 9.28%. As to `Cc1cc(N(C)C)cc(C)[n+]1[O-]`, the inhibition is 1%.

On to `O=C(O)c1ccc(S(=O)(=O)N2CCOCC2)o1`, for which the inhibition was 0.56%. Consider `CC(C)CCNC(=O)C1CCCN(S(=O)(=O)c2ccc(F)cc2)C1` (stereo not given), for which the inhibition is 0.97%. The figure for `CCCN1C2CCCC1CC(NC(=O)c1cccc(OC)c1)C2` (stereo not given) is -4.61%. The figure for `CC1O[C@H](OC2C(COC3OC(CO)C(O)[C@H](O)C3O)OC(OC3CC[C@]4(C)C(CC[C@@]5(C)[C@@H]4C=C[C@]46OC[C@@]7(CCC(C)(C)C[C@H]74)C(O)C[C@@]56C)C3(C)C)C(O)C2O)C(O)C(O)C1O` (stereo not given in full) is -8.64%; for `COc1ccc(Br)cc1/C=N/Nc1ccc(S(=O)(=O)Nc2ccccc2C(=O)O)cc1[N+](=O)[O-]` it is 12.8%. The figure for `Cc1nc2ccccc2c(C)c1C(=O)c1ccc(F)cc1` is -2.83%; for `Cc1cccc(C)c1N1C(=O)CN(Cc2ccccc2)C1=S` it is 82.4% (active); for `CCCCn1c(N)c(N(CC(C)C)C(=O)CSc2ccc([N+](=O)[O-])cc2)c(=O)[nH]c1=O` it is 8.17%.

As for `Cc1ccccc1CCNC(=O)C1CCC(=O)N(Cc2ccc(Cl)cc2)C1` (stereo not given), the inhibition is 0.05%. `CC(=O)c1cc(-c2ccccc2)n(CCC(=O)NC2CCCCCC2)c1C`: the inhibition was -4.01%. As for `Cc1cc(NC(=O)CSc2nc(C(C)C)nc3sc4c(c23)CCC(C)C4)no1` (stereo not given), the inhibition was -8.31%. The figure for `CCOC(=O)CCCNC(=O)COC(=O)c1cc(Br)c(Br)s1` is -7.58%. The figure for `CN(C)Cc1ccc(F)cc1Sc1cc(Cl)ccc1Cl` is 43.6% (active); for `CCOc1cc(/C=C2\SC(N3CCCCC3)=NC2=O)ccc1O` it is -6.5%; for `C=CCOC(=O)c1ccccc1C(=O)OCC=C` it is -32.7%. The figure for `CS(=O)(=O)C1=NN2C(=N)/C(=C\c3ccc(OCCOc4ccccc4)cc3)C(=O)N=C2S1` is -1.7%. `COc1ccc(C)cc1N(C)C(=O)c1coc(=O)c2ccccc12`: the inhibition was -10%. The result for `CC(C)CCn1c(=O)c2c(nc3n2CCCN3Cc2ccccc2)n(C)c1=O` reads 3.87%. The figure for `CCOC(=O)N/N=C/c1cn(Cc2ccccc2Cl)c2ccccc12` is 48% (active).

For `C[C@H](CO)N1C[C@H](C)[C@@H](CN(C)S(=O)(=O)c2ccc(F)cc2)Oc2c(NC(=O)Nc3ccccc3)cccc2C1=O`, the inhibition was -16.4%. Consider `COC(=O)c1ccc(CNC(=O)Cn2cc(C)c(=O)[nH]c2=O)cc1`, for which the inhibition is -5.77%. The result for `CN(C)c1cc(N)c2ccccc2n1` (tested in a mixture with another compound) reads -6.07%; that for `CC(=O)Nc1ccc(C(=O)Nc2nc(-c3cc(C)n(Cc4ccccc4)c3C)cs2)cc1`, 43.1% (active). Take `S=C(NCc1ccco1)NCc1ccccc1Cl`: the inhibition was 13.4%.

On to `Cc1ccc(Oc2cc(NC(=O)CCCn3nc(C)c([N+](=O)[O-])c3C)cc([N+](=O)[O-])c2)cc1`, for which the inhibition is 62% (active). The figure for `CNS(=O)(=O)c1cccc(C(=O)NC2CCCc3ccccc32)c1` (stereo not given) is 5.31%; for `Cn1cc[n+](C)c1COc1ccc(C=O)cc1` it is 6.27%; for `Cn1nc(C(C)(C)C)c(NC(=O)c2sccc2Cl)c1C(C)(C)C` it is 8.72%. The figure for `Cc1ccc(CNC(=O)CSc2nnc3c(n2)[nH]c2ccc(F)cc23)cc1` is -1.66%; for `Cc1ccc(C)c(NC(=O)C(c2ccccc2)N2CCN(CC(=O)NC3CC3)CC2)c1` (stereo not given) it is 8.15%. The result for `Cc1ccccc1CSc1nnc(-c2ccccc2)c(=O)[nH]1` reads 11.3%; that for `O=C(Nc1nnc(SCc2ccccc2Cl)s1)c1cccc([N+](=O)[O-])c1`, 71.7% (active); that for `Cc1cccc(C)c1N1CCN(S(=O)(=O)N2CCOCC2)CC1`, 19.1%. Consider `Cc1ccccc1OCc1nnc(SCC(=O)N2c3ccccc3Sc3ccc(Cl)cc32)o1`, for which the inhibition is -8.7%. In the case of `Cc1cc(NC(=O)c2ccco2)c(=O)n(Cc2c(F)cccc2Cl)c1`, the inhibition is 4.88%. The result for `O=C(CSc1nc(-c2ccccc2)cs1)Nc1cccc([N+](=O)[O-])c1` reads 41.4% (active); that for `COc1ccccc1CCNC(=O)CSc1nnc2ccc(-c3cccnc3)nn12`, 0.74%; that for `CCN1C[C@@H]2[C@@H]3C(=O)N(Cc4ccccc4)C(=O)[C@@H]3[C@](C)(C1=O)N2C(=O)c1ccc(C(C)(C)C)cc1`, -18.2%. The figure for `CCCN(CCC)CCCNC(=O)CNC(=O)c1nn(-c2ccc(OC)cc2)c(=O)c2ccccc12` is 7.71%.

As to `O=C(NCCc1ccco1)c1ccc(OCc2cn3ccccc3n2)cc1`, the inhibition is -8.13%. The result for `CSCCC(NS(=O)(=O)c1ccc2c(c1)oc(=O)n2C)C(=O)NCc1ccccc1` (stereo not given) reads -9.32%. The figure for `O=C(NCc1ccccc1)[C@H]1C[C@@H]1[C@H](NP(=O)(c1ccccc1)c1ccccc1)c1ccccc1` is 55.2% (active); for `Cn1cccc1C(=O)N1CCc2ccccc2C1` it is -0.25%; for `ClC1(Cl)CC1CSc1ncn[nH]1` (stereo not given) it is -3.17%.

For the compound `C=C(C)CSc1nc(N)c2c3c(sc2n1)CCC3`, the inhibition was 17.7%. The result for `CCc1ccccc1NC(=O)CCOc1ccccc1` reads -0.7%; that for `Cn1c2c(c(=O)n(C)c1=O)C(c1ccc(O)cc1)Nc1ccccc1O2` (stereo not given), -5.48%. The figure for `O=C(c1noc2c1CCCC2)N1CCc2ccccc2C1` is 0.28%; for `CCOC(=O)C1=C(C)N(C[C@@H]2CC[C@@H](Cc3ccc(-c4ccccc4)cc3)O2)C(=O)NC1c1ccc([N+](=O)[O-])cc1` (stereo not given in full) it is 1.26%; for `CC(C)(C)c1ccc(OC2=CS(=O)(=O)c3ccccc32)cc1` it is 46.1% (active). Consider `O=c1c2sccc2nc(SCc2cc(=O)n3ccccc3n2)n1-c1ccc(Br)cc1`, for which the inhibition was 47.5% (active). The result for `Cc1cc(SCc2c(F)cccc2Cl)nc(=O)[nH]1` reads -6.36%. The figure for `O=C1CSC(=S)N1c1ccc(Cl)c(Cl)c1` is 4.82%; for `O=C(c1ccncc1)N1CCN(S(=O)(=O)c2cccc([N+](=O)[O-])c2)CC1` it is -1.28%; for `O=C(c1ccc(CSc2ccccc2)cc1)N1CCCCCC1` it is 15.3%. Regarding `Cc1c(Cl)cccc1NC(=O)CC1SC(=NCC2CCCO2)NC1=O` (stereo not given), the inhibition is 1.67%. With `Cc1ccc(-c2ccc(=O)n(Cc3ccc(F)cc3Cl)n2)cc1`, the inhibition was 17.9%. The result for `CCN(CC(=O)Nc1c(F)cccc1F)C(=O)c1ccc(-c2ccccc2)cc1` reads 4.11%; that for `CCC[C@@H]1C[C@@]1(CCC)[C@@H](NC(=O)c1ccccc1)c1ccc(C(=O)OC)cc1`, -5.7%; that for `Oc1c(Cl)cc(Cl)c(Cl)c1Cc1c(O)c(Cl)cc(Cl)c1Cl`, 87.4% (active). `CCc1ccccc1NC(=O)/C(=C/c1ccccc1)c1ccccc1`: the inhibition is 59.5% (active). The result for `CCCCN(C(=O)CSCC(=O)Nc1ccc(OC)cc1)c1c(N)n(CCC)c(=O)[nH]c1=O` reads -1.8%; that for `Cc1ccc(-c2nnn(CC(=O)N(CCO)C(C(=O)NC(C)(C)C)c3ccncc3)n2)cc1` (stereo not given), 3.82%. The result for `CCOn1c(SC(C)C)nc2ccccc2c1=O` reads 7.51%; that for `Cc1ccc(C(=O)C[n+]2cc(-c3ccccc3)n3c2CCCCC3)cc1`, 10.8% and 3.23%. As to `Cc1nc2ccccc2c(C(=O)O)c1-c1ccccn1`, the inhibition is -2.51%.

As for `COc1ccc2c(c1)C(c1cccs1)=NNC(c1cccnc1)=N2`, the inhibition was 0.69%.

With `CSc1ccccc1C(=O)NCc1ccccc1`, the inhibition was 5.57%. Take `CCN(C[C@H]1N[C@@](CC)(C(=O)OC)[C@H]2C(=O)N(Cc3ccccc3)C(=O)[C@@H]12)S(=O)(=O)c1ccc(C(F)(F)F)cc1`: the inhibition was 1.74%.
